Screening results: PubChem BioAssay, Broad Institute
Shh pathway inh – Hedgehog pathway signaling inhibitors, primary screen, luminescence, Shh-LIGHT2 cells, Gli-luciferase | inhibition, % (concentration not given with the values) | Shh-LIGHT2 Gli-luciferase reporter, 30 h | 2.1% of 22,000 active;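 active = mean inhibition across valid replicates above about 65%, limit read from the data; inconclusive = mean under the limit, yet half or more replicates past it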;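 also: pathway switched on by Shh-conditioned medium diluted 1 in 25 in low serum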
NOMO-1 viab – NOMO-1 AML cell viability reduction, primary screen, STK33 inhibitor project, CellTiter-Glo luminescence; NOMO-1 AML viability, 72 h; 7.5% of 37,000 active; AID 2330, 2010; inhibition, % (no concentration beside the values); in the data active = inhibition above about 80%; inconclusive = no clear call, values can overlap the other calls
MITF inh – inhibitors of MITF, primary screen, MITF inhibitor project, cell-based, luminescence; TRPM1 promoter luciferase, 24 h; inhibition, % (no concentration beside the values); 0.28% of 37,000 active; in the data active = inhibition above about 85%; inconclusive = no clear call, values can overlap the other calls; inactive = below about 68%;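 also: human melanocyte line stably carrying TRPM1 promoter luciferase reporter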
PD-1 reverse act – activators reversing PD-1 mediated T-cell inhibition, primary screen, luminescence, primary human CD4 T cells, PD-L1 beads | CellTiter-Glo 96 h | activation, % (concentration not given with the values) | 29,000 tested, under 10 active; call rule not given here
Numbers stand for hits; . = inactive; ? = inconclusive; / = no result shown. The list is not random: actives were taken first. Their share in the collection is about 8.1%.

SMILES	Shh pathway inh	NOMO-1 viab	MITF inh	PD-1 reverse act
CCN=C1SC(CC(=O)Nc2sc3c(c2C(=O)OCC)CCCC3)C(=O)N1CC (stereo not given)	.	.	.	.
N#Cc1cc2c(OCC(O)CN3CCN(C(c4ccccc4)c4ccccc4)CC3)cccc2[nH]1 (stereo not given)	102.7	116.2	99.3	/
C[C@H]1CN([C@@H](C)CO)C(=O)c2cc(NC(=O)Nc3ccccc3)ccc2O[C@@H]1CN(C)Cc1ccc(Oc2ccccc2)cc1	.	96.9	.	.
C[C@@H]1CN([C@@H](C)CO)C(=O)c2cccc(NC(=O)Nc3ccc(F)cc3)c2O[C@@H]1CN(C)S(=O)(=O)c1ccc(F)cc1	.	84.9	.	/
C[C@H]1CN([C@@H](C)CO)C(=O)Cc2cc(NC(=O)Nc3ccc(C(F)(F)F)cc3)ccc2O[C@H]1CN(C)Cc1ccncc1	.	134	.	.
COc1ccc(NC(=O)Nc2cccc3c2O[C@@H](CN(C)Cc2ccccc2)[C@H](C)CN([C@@H](C)CO)C3=O)cc1	.	93	.	.
CC1OC(OC2C(C(=O)O)OC(O[C@H]3CC[C@@]4(C)C(CC[C@]5(C)C4CC=C4C6CC(C)(C)CC[C@]6(C(=O)OC6OC(CO)C(O)C(O)C6O)CC[C@]45C)C3(C)C)C(O)C2O)C(OC2OCC(O)C(O)C2O)C(O)C1O (stereo not given in full)	.	.	.	.
CCNC(=O)c1c(NC(=O)COc2cccc3ccccc23)sc2c1CCCC2	/	.	.	/
C[C@H]1CN([C@@H](C)CO)C(=O)c2cccc(NC(=O)Nc3ccc(C(F)(F)F)cc3)c2O[C@@H]1CN(C)Cc1ccc(-c2ccccc2)cc1	.	85.1	.	.
O=[N+]([O-])c1ccc2nc(CSc3nc4ccccc4[nH]3)[nH]c2c1	/	.	.	/
O=C(O)c1cccc(COc2ccc(CO)cc2Br)c1	/	.	?	.
CCOC(=O)c1cc(C#N)c(Sc2ccc(C)cc2)nc1C(F)(F)F	.	?	.	.
O=C(CSc1nc2cc3ccccc3cc2[nH]1)Nc1ccccc1Cl	/	107.7	.	/
COc1ccc(NC(=O)Nc2cccc3c2O[C@H](CN(C)Cc2ccc(Oc4ccccc4)cc2)[C@H](C)CN([C@@H](C)CO)C3=O)cc1	.	113	.	.
O=C(O)CC1CCC(CC(O)/C=C\C/C=C\CCCCCO)O1 (stereo not given)	.	117	.	.
O=C(O)COc1cccc(NC(=O)c2ccc(-c3ccccc3)cc2)c1	/	.	.	.
CC1N=C(SCC#N)N2C(C)N=C(SCC#N)N12 (stereo not given)	.	.	.	.
COc1ccc(C(=O)CSc2nnc(CC(C)O)n2C)cc1 (stereo not given)	/	.	.	.
O=c1cc(-c2ccccc2)oc2ccccc12	.	.	.	.
CC(C)(C)c1ccc2cc(C#N)c(C#N)cc2c1	.	140	.	.
CN(CCOC(=O)Nc1cccc(Cl)c1)c1ccc(C#N)cn1	.	.	.	.
CS(=O)(=O)N(CC(=O)Nc1ccc(F)c(Cl)c1)c1ccc2c(c1)OCCO2	/	.	.	.
COc1ccc(OC)c(C2Nc3nc4ccccc4n3C(C)=C2C(=O)Nc2ccc(C)cc2C)c1 (stereo not given)	/	85	.	.
Cn1nc(-c2ccc(NCc3cccnc3)c([N+](=O)[O-])c2)c2ccccc2c1=O	/	.	.	/
CCOc1ccc(C(=O)Nc2ccc(NC(=O)c3ccccc3)c(C)c2)cc1Br	96	.	.	.
C[C@H]1CN([C@@H](C)CO)C(=O)c2cc(NC(=O)C3CCCCC3)ccc2O[C@H]1CN(C)Cc1ccc(Oc2ccccc2)cc1	.	.	.	.
C[C@H](CO)N1C[C@H](C)[C@H](CN(C)Cc2ccc(C(=O)O)cc2)Oc2ccc(NS(=O)(=O)c3ccc(F)cc3)cc2CC1=O	/	.	.	/
COC(=O)c1ccccc1NC(=O)COc1ccc(C(C)C)cc1Br	/	.	.	.
COc1cccc(N(CC(=O)Nc2ccc(Br)cc2F)S(C)(=O)=O)c1	/	.	.	.
C[C@@H]1CN([C@H](C)CO)C(=O)Cc2cc(NC(=O)C3CCCCC3)ccc2O[C@@H]1CN(C)Cc1ccc(Oc2ccccc2)cc1	70	.	.	.
